Reference: PubChem BioAssay AID1508602 (The Scripps Research Institute Molecular Screening Center, 2020)
Several values for one entry are separate records, joined by “and”; a condition that tells them apart may be missing. Equal values may be shown once. The whole screen tested about 650,000 compounds, of which about 6,800 (1%) were called active. Shown is part of a subset that was picked to be rich in actives. Unmarked numbers belong to inactive results. No stated cut-off is given here; in the data, active means activation above about 4.9%; inactive means the rest.

Each compound was assayed against G-protein coupled receptor 151 (Homo sapiens) (UniProt Q8TDV0) (assay: activates the human receptor GPR151, primary screen, cell-based, PathHunter beta-arrestin, luminescence (AID 1508602;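 further: 0% = median of compound wells and 100% = cells with positive control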)). Details: PathHunter beta-arrestin GPR151 cells, at 11.2 µM, hits give high values.
G-protein coupled receptor 151 (Homo sapiens), sequence (Q8TDV0 whole entry, looked up): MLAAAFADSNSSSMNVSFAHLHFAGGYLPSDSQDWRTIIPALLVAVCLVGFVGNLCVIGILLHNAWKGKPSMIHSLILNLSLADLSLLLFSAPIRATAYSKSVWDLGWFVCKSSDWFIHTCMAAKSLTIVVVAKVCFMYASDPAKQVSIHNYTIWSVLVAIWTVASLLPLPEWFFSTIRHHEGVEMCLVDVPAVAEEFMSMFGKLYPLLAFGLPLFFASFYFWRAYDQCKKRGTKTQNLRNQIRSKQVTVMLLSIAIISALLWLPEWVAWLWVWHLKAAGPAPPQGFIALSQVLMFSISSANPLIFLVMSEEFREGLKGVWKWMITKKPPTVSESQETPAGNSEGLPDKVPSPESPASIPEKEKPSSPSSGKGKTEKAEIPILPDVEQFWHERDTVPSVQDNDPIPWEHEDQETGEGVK
`COc1ccc(C(=O)Nc2ccc(S(=O)(=O)N(C)C3CCCCC3)cc2)cc1` gave an activation of -0.159%. With `COC(=O)c1ccc(Nc2nc3c(s2)CCc2ccccc2-3)cc1` the activation was 1.88%. `COc1ccc(Nc2nc(-c3ccc(F)cc3)cs2)c(OC)c1` was tested, and the activation was 13.1% (active). For `Cc1csc(NC(=O)CSc2nnc(Cc3cccn3C)n2-c2ccccc2)n1`, the activation was 0.245%. Work on `Cc1ccc(N2C(=O)CC(NCc3ccc(F)cc3)C2=O)cc1` (stereo not given) yielded an activation of -0.0057%. In the case of `CCOC(=O)c1c(-c2ccc([N+](=O)[O-])cc2)csc1NC(=O)c1ccccc1`, the activation is reported as -1.07%. With `O=C(CN1C(=O)CCC1=O)Nc1ccc(S(=O)(=O)N2CCOCC2)cc1` the activation was 6.57% (active). Work on `COc1ccccc1C1CCCN1C(=O)C1CC(Cc2ccc(F)cc2)=NO1` (stereo not given) yielded an activation of 1.31%. Compound `CC(=O)NCc1nnc2n1CCN(Cc1ccc(-c3ccccc3)cc1)CC2` has an activation of -0.371%. With `O=C1COc2cc(S(=O)(=O)CCC(=O)N3CCN(c4ccccc4F)CC3)ccc2N1` the activation was 0.891%. Work on `O=C(CCn1nnc2ccccc21)N/N=C/c1ccc2ccccc2c1` yielded an activation of -0.0304%. In the case of `O=C1N[C@@H](COCc2ccccc2)C(=O)N2C[C@@H](NCc3ccsc3)C[C@@H]12`, the activation is reported as 1.22%. `CCNc1nc(NC(C)C)nc(OCCOC(=O)c2ccccc2)n1` showed an activation of 1.89%. In the case of `COc1ccc(C(=O)NNC(=O)c2cccc(Cl)c2)cc1OC`, the activation is reported as 1.28%. For `CCc1cccc(CC)c1NC(=O)CCS(=O)(=O)c1ccc2c(c1)SCC(=O)N2`, the activation was -0.523%. Compound `Cc1ccc(CN2CCOCC2)c(C)c1` has an activation of 0.704%. `O=C(O)C1CC=C(Cl)CC1C(=O)Nc1cccc([N+](=O)[O-])c1` (stereo not given) gave an activation of -0.78%. In the case of `Cc1ccc2cc(C#N)c(SCCO)nc2c1`, the activation is reported as 6.39% (active). `Nc1ccc(C(=O)Nc2nc3ccc(C(=O)N4CCCCC4)cc3s2)cc1` was tested, and the activation was -0.249%. Work on `COc1ccc(C(=O)NNC(=O)c2ccccc2[N+](=O)[O-])cc1OC` yielded an activation of -0.216%. `CCCOc1ccccc1C1CC(=O)C2=C(C1)Nc1ccccc1N(C(C)=O)C2c1ccc(OC)cc1` (stereo not given) was tested, and the activation was -0.237%. `O=C(CCN1CCN(C/C=C/c2ccccc2)CC1)Nc1ccc(Br)cc1` gave an activation of 1.05%. For `CCOC(=O)C1=CN(C)C=C(C(=O)OCC)C1c1ccc(OC)cc1`, the activation was 5.01% (active). Work on `Cc1ccc(N2C(=O)C3C4c5ccccc5C(CO)(c5ccccc54)C3C2=O)cc1` (stereo not given) yielded an activation of -0.914%. `Cc1nc2cc(C(=O)NCc3ccc4c(c3)OCO4)ccc2n1-c1ccc(OCc2ccccc2)cc1` was tested, and the activation was 9.26% (active). For `NC(=O)Cn1c(=O)n(CCCCC(=O)NCCc2ccccc2)c(=O)c2ccccc21`, the activation was -0.245%. `CCC(C)(C)NC(=O)CN(C(=O)c1csnn1)c1cccc(C)c1C` was tested, and the activation was -1.04%. `Cc1ccc(CSCc2nnc(SCC(=O)Nc3nccs3)n2C)cc1` was tested, and the activation was 0.977%. `O=C(Nc1cc([N+](=O)[O-])ccc1Cl)c1cc(Cl)ccc1Cl` gave an activation of -0.475%. For `Nc1nc(NC(=O)/C=C/c2ccc(F)cc2)nn1-c1ccccc1`, the activation was 10.7% (active). Work on `O=C(CSc1ccc(F)cc1)Nc1nccs1` yielded an activation of -0.169%. For `CN1C(=O)c2ccc(N3C(=O)c4cccc([N+](=O)[O-])c4C3=O)cc2C1=O`, the activation was 5.16% (active). `CCOC(=O)CNC(=O)c1sc2ncn(CC(=O)Nc3ccc(C(C)C)cc3)c(=O)c2c1C` was tested, and the activation was -1.34% and -1.19%. For `COCCNc1nc2nonc2nc1N(C)Cc1ccncc1C`, the activation was 8.73% (active). Work on `COc1ccc(CCNc2cc(C)nc(NCc3ccc4c(c3)OCO4)n2)cc1` yielded an activation of -0.591%. `O=c1c2c3c(sc2nc(SCc2cccc(Br)c2)n1-c1ccccc1)CCC3` gave an activation of 0.0499%. `COc1ccc(-c2nnc(SCC(=O)Nc3ccc4c(c3)OCCO4)o2)cc1OC` gave an activation of 0.0025%. `CC(C)NC(=O)C12CCC(C)(C(=O)O1)C2(C)C` (stereo not given) was tested, and the activation was 0.406%. With `COc1ccc(-c2noc(N3CCC(C(=O)NCCCN4CCN(C)CC4)CC3)n2)cc1` the activation was 7.49% (active). Work on `COc1ccc(Nc2ncc(-c3ccc(CO)cc3)n3ccnc23)cc1` yielded an activation of -0.0468%. `CCOC(=O)C1=CN(c2ccc(C)cc2)C=C(C(=O)OCC)C1c1ccc(Cl)c(Cl)c1` gave an activation of 1.19%. In the case of `CC(C)(C)c1cnnn1-c1ccc(C(=O)/C=C\c2ccco2)cc1`, the activation is reported as 0.0135%. `COCCNc1nc2nonc2nc1N(C)Cc1ccc(C)cc1` gave an activation of -1.03%. Compound `O=C(NNS(=O)(=O)c1ccc([N+](=O)[O-])cc1)Nc1cccc(C(F)(F)F)c1` has an activation of 0.535%. For `O=C(N/N=C\C=C\c1ccccc1)c1ccccn1`, the activation was 8.89% (active). `O=C(COc1ccc(Cl)cc1)Nc1ccc2oc(=O)ccc2c1` gave an activation of 1.66%. Work on `Cc1c2cnn(-c3ccccc3)c(=O)c2c(C)n1CCCC(=O)N1CCN(C)CC1` yielded an activation of 0.178%. `CC(C)N(CCNC(=O)c1cccc(-c2cccs2)n1)C(C)C` gave an activation of -1.28%. With `COC(=O)c1cc2cc(N)ccc2s1` the activation was 0.191%. Compound `CC[n+]1c(/C=C/c2ccc(N(C)C)cc2)oc2ccccc21` has an activation of -0.273%. For `CCN(CC)c1nc(NCc2ccccc2)nc(NCc2ccc3c(c2)OCO3)n1`, the activation was 0.801%. With `CC(C)c1ccc(Nc2nccn3c(-c4cccc(CO)c4)cnc23)cc1` the activation was 7.31% (active). `Cc1ccc(-c2nc3ccc(C(=O)NCCC4=CCCCC4)cc3nc2-c2ccc(C)cc2)cc1` was tested, and the activation was 4.13%. `CN(CC(COc1cccc2ccccc12)OC(=O)c1ccc(Cl)cc1Cl)C1=NS(=O)(=O)c2ccccc21` (stereo not given) showed an activation of 0.501%. In the case of `CCOC(=O)c1ccc(NC(=O)c2ncn(-c3ccccc3)n2)cc1`, the activation is reported as 5.91% (active).
